From PubChem
RE007 growth inh – less growth of the S. pombe RE007 Vpr strain; S. pombe RE007 Vpr strain, BacTiter-Glo ATP luminescence, 24 h; Potency, µM (doses to about 92.2 µM), inactives show at the top dose activity change, negative = less growth, usual class: inhibitors; 360,000 compounds, 0.21% hits; AID 651644; active means well fitted falling curve with a large enough effect; inconclusive means small, poorly fitted or top-dose-only effect; inactive means no such curve, though single readings can be large or run the other way; further: potency means the concentration at half of the fitted maximal effect; nearly all actives have a fitted effect of over 50% in size
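Fission yeast RE007 carrying one integrated HIV-1 vpr copy, seeded at OD 0.01 in PMG+AL medium with 23 nL pinned compound. Grown 24 h at 30 degrees; viability read by BacTiter-Glo luminescence after 5 min.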
TbPYK inhibitor – blocks Trypanosoma brucei pyruvate kinase; Q57TT1; TbPYK enzyme, Kinase-Glo Plus ATP luminescence, 45 min; Potency, µM (highest dose often 76.8 µM), inactives show at the highest dose activity, negative = inhibition, usual class: inhibitors; 410,000 compounds, 0.12% hits; further: potency means the concentration at half of the fitted maximal effect; nearly all actives have a fitted effect of over 50% in size
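Luminescent Kinase-Glo Plus end-point after 45 min room-temperature reaction of T. brucei pyruvate kinase started with 130 uM ADP (final). Buffer TEA 50 mM pH 7.2 with KCl, MgCl2, BSA, Tween-20; titration-based qHTS with fitted concentration-effect curves.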
Sm TGR block – blocks Schistosoma mansoni thioredoxin glutathione reductase; Potency, µM (highest dose often 114 µM), without a hit: top-dose activity change, negative = inhibition, usual class: inhibitors; purified TGR, DTNB reduction, TNB absorbance 405 nm; 360,000 compounds, 3% hits; Q962Y6; further: potency means the concentration at half of the fitted maximal effect; nearly all actives have a fitted effect of over 60% in size
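TGR 20 nM + NADPH 100 uM (dispensed conc.), cpd preinc 15 min RT; start with NADPH (500 uM addition) then DTNB (15 mM addition). Kinetic TNB absorbance, 405 nm filter. Four-parameter Hill fit across titration.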
HCMV inh – human cytomegalovirus inhibition; HFF cells, HCMV-luciferase reporter, 72 h; hits give low values; activity change, negative = inhibition, % at 57.5 µM; 410,000 compounds, 4.5% hits; AID 1259415; in the data active means activity change below about -60%; inconclusive means no clear call, values can overlap the other calls; inactive means above about -39%
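Cell-based, HFFs, 1000 cells/well, 16 h 37C; cpds in DMSO + HCMV-luc, MOI 1 PFU/cell; 72 h 37C; OneGlo luminescence after 5 min RT; norm. to buffer vs Salinomycin 10uM.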
Giardia FBPA inh – blocks Giardia fructose-bisphosphate aldolase activity; purified Giardia FBPA; Potency, µM (highest dose often 59.6 µM), for the others: at the highest dose activity, negative = inhibition, usual class: inhibitors; AID 2451; A8B2U2; 290,000 compounds, 0.71% hits; further: potency means the concentration at half of the fitted maximal effect; nearly all actives have a fitted effect of over 55% in size
Target sequence (A8B2U2 whole entry, looked up): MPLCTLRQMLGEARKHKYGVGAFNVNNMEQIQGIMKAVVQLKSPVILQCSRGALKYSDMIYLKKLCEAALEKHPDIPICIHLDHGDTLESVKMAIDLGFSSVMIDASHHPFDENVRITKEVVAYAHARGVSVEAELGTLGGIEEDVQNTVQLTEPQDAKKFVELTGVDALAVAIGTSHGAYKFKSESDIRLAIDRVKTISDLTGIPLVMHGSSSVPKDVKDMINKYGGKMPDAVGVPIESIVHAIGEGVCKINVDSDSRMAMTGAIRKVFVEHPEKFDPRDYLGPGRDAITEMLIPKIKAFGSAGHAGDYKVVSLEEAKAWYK
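40 nM FBPA preincubated 10 min at RT with compound (up to 57.5 uM final), then substrate plus GAPDH/TPI/NAD/arsenate coupling and diaphorase/resazurin added. Fluorescence read after 20 min at RT, 525/598 nm.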
FMDV inh – blocks foot and mouth disease virus. FMDV antiviral cell-based qHTS. Potency, µM (top dose mostly 57.9 µM), for inactives: top-dose activity change, negative = inhibition, hits mostly inhibitors. 410,000 compounds, 1.2% hits; calls by dose curve; tested in HEK293T cells; further: read-out not given here; potency means the concentration at half of the fitted maximal effect; nearly all actives have a fitted effect of over 45% in size
Active calls of the source: *; ? = inconclusive; / = not tested or not shown; [ ] = remark or other dose. Only some compounds are listed: those with a hit (about 7.7% of all), similar ones and a draw of the others. Unless noted, the call rests on the fitted dose curve; in most records, active means well fitted curve in the direction sought with a large enough effect; inconclusive means small, poorly fitted or top-dose-only effect, or another doubt; inactive means no such curve, though single readings can be large; an effect the other way counts as inactive or inconclusive. On the % scale 0 is the no-effect control and ±100 the full control effect.

SMILES | RE007 growth inh | TbPYK inhibitor | Sm TGR block | HCMV inh | Giardia FBPA inh | FMDV inh
COc1ccc(C(=O)NCc2c(C)oc(C)c2C(=O)O)cc1 | 5% | -2% | -23% | 7 | -13% | -10%
COC(=O)N1C(=O)[C@@](Cc2ccccc2)(c2ccccc2)N1C(=O)OC | -2% | -17% | 3.5µM* | 12 | -3% | ?
Cc1nc2nc(NCc3cccc(Cl)c3)[nH]n2c(=O)c1Cc1ccccc1 | / | -8% | 3% | 13 | / | -17%
COc1ccc2[nH]cc(CCNc3ncncc3-c3cccc(NS(C)(=O)=O)c3)c2c1 | / | / | / | / | 0% | -10%
COc1ccc(OC)c(NC(=O)N2CCC(CN3CCCCC3)CC2)c1 | / | -8% | -2% | 5 | / | -11%
COc1cccc(/C=C/C(=O)Nc2ccc3nc(N4CCN(C)CC4)cc(C)c3c2)c1OC | / | -3% | -11% | -106* | / | -23%
CCC(=O)Nc1cc(C(=O)NCC2CCCN2CC)c(OC)cc1N(C)C (centres undefined) | 0% | 4% | 12% | 48 | -5% | -19%
COCCCNC(=S)N1CCC(C(=O)c2ccc3c(c2)OCCO3)CC1 | -4% | -2% | -2% | -38 | 1% | -22%
COc1ccc(OC)c(/C=N/NC(=O)c2cc3c(OC)cccc3[nH]2)c1 | 11% | 2% | 10% | -17 | 0% | -27%
CC(C)NC(=O)CCS(=O)(=O)c1cccc2nonc12 | -23% | -5% | -24% | 8 | 0% | -13%
CC(C)n1ncc2c(C(=O)Nc3cccc(C#N)c3)cc(C3CC3)nc21 | 1% | -4% | -2% | -91* | / | ?
COc1cc2cc(CCCOC(=O)c3ccco3)oc(=O)c2cc1OC | -9% | -6% | 50µM* | 4 | / | -16%
CSC1=C(C#N)C(c2ccc(Cl)cc2)C2=C(CC(C)(C)CC2=O)N1 (centres undefined) | -6% | 3% | 28µM* | -68* | -7% | -8%
COc1ccc(CNc2ncnc3sccc23)cc1OC | 10% | 0% | 7% | -10 | 11% | -24%
COc1cc(C2Nc3c(F)cccc3C3C=CCC32)cc(Br)c1OC (centres undefined) | 0% | -17% | 20µM* | -14 | -24% | ?
COc1ccc(C(=O)NCc2nnnn2-c2ccc(C)c(C)c2)cc1 | / | 2% | 9% | -34 | / | -2%
COc1ccc(Cl)cc1Nc1cc(C)nc2ccccc12 | 0% | 3% | / | -87* | / | ?
Cc1ccc(S(=O)(=O)N(CCCO)CC(O)CON=C2c3ccccc3-c3ccccc32)cc1 (centres undefined) | -3% | -4% | 3% | 31 | -2% | 35µM*
COc1ccc(C(=O)Nc2nc3ccccc3s2)c(OC)c1 | ? | ? | -4% | -97* | -2% | 0.13µM*
COc1ccc(C2/C(=C(/O)c3ccc(F)cc3)C(=O)C(=O)N2CCCN(C)C)cc1 (centres undefined) | 8% | -3% | / | -83* | / | -7%
CCC(=O)N1CCN(c2cc3c(cc2F)c(=O)c(C(=O)O)cn3CC)CC1 | -16% | 2% | / | 74 | / | 4%
COc1ccccc1N1C(=O)CC(N(O)c2ccccc2)C1=O (centres undefined) | 5% | 0% | 40µM* | 39 | 0% | -3%
O=[N+]([O-])c1ccccc1-c1ccc(C(=S)N2CCCC2)o1 | -5% | ? | -5% | 92 | 16µM* | 34%
O=C(Nc1ccccc1)Nc1ccc(S(=O)(=O)N2CCCCC2)cc1 | 4% | -2% | 0% | -14 | -4% | 44%
